Experimental data reported in PubChem BioAssay (NCATS).
Results filed as inconclusive are left out. The source made the active and inactive calls. Calls come from the whole dose curve; as a rule, active = well fitted curve in the direction sought with a large enough effect; inconclusive = small, poorly fitted or top-dose-only effect, or another doubt; inactive = no such curve, though single readings can be large; an effect the other way counts as inactive or inconclusive.

How the values were obtained:
[1] = system: HACAT; test: qHTS assay to identify novel small-molecules to repurpose for Merkel cell carcinoma treatment (AID 1296009); conditions: MCC and control cell lines, CellTiter-Glo viability, 72 h; at 44.8 µM (top of the series) unless noted; note: nearly all actives have a fitted effect of over 60% in size
Outline: (§1)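 Viability readout: ATP luminescence (CellTiter-Glo) after 72 hr drug exposure at 37 degree celsius. Dose-response format was 8 points for NPC and 11 points for MIPE; data normalized to in-plate controls.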

[2] = system: NIH3T3; test: as above; conditions: MCC and control cell lines, CellTiter-Glo viability, 72 h; at 44.8 µM (top of the series) unless noted
Outline: as §1

[3] = system: C33A; test: Primary qHTS to identify gynecologic anti-cancer compounds using libraries of approved drugs and bioactive compounds (AID 1345084); conditions: Gynecologic cancer cell panel viability, ATPlite luminescence, 48 h; series mostly up to 57.5 µM; note: nearly all actives have a fitted effect of over 55% in size
Outline: (§2)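 Five-concentration response, 48 h; readout is ATP-driven luciferase luminescence.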

[4] = system: CASKI; test: as above; conditions: Gynecologic cancer cell panel viability, ATPlite luminescence, 48 h; series mostly up to 57.5 µM
Outline: as §2

[5] = system: Es-2; test: as above; conditions: Gynecologic cancer cell panel viability, ATPlite luminescence, 48 h; series mostly up to 57.5 µM
Outline: as §2

[6] = system: HeLa; test: as above; conditions: Gynecologic cancer cell panel viability, ATPlite luminescence, 48 h; series mostly up to 57.5 µM
Outline: as §2

[7] = system: Hek293T; test: as above; conditions: Gynecologic cancer cell panel viability, ATPlite luminescence, 48 h, control line for the selectivity index; series mostly up to 57.5 µM
Outline: as §2

[8] = system: JEG-3; test: as above; conditions: Gynecologic cancer cell panel viability, ATPlite luminescence, 48 h; series mostly up to 57.5 µM
Outline: as §2

[9] = system: CAOV3; test: as above; conditions: Gynecologic cancer cell panel viability, ATPlite luminescence, 48 h; series mostly up to 57.5 µM
Outline: as §2

Measured: Potency

CN[C@H](CNC(=O)N1CCC[C@@H]([C@@H](OCCNC(=O)OC)c2cccc(Cl)c2)C1)C[C@H]1CCCOC1
not listed: [9]
inactive: all other assays above

CC(=O)NC1CC(=O)C23C(=O)NC(Cc4c[nH]c5ccccc45)C2C(C)=C(C)C(O)C3/C=C/CC(C)/C=C(/C)C(O)C1O (configuration not stated)
inactive: [1] inactive [at 17.4 µM] | [2] inactive [at 17.4 µM] | [3] | [4] | [5] | [6] | [7] | [8]

O=[N+]([O-])c1cc(Cl)ccc1S(=O)(=O)N1CCN(Cc2ccccc2)CC1
not listed: [7]
inactive: all other assays above

COC(=O)c1[nH]c(=O)c2ccccc2c1-c1ccc[nH]1
not listed: [5] | [7]
inactive: all other assays above

COc1cc(C2OCC3(O)C(c4ccc(O[C@@H]5O[C@H](CO)[C@@H](O)[C@H](O)[C@H]5O)c(OC)c4)OCC23O)ccc1O (some centres not stated)
inactive: [1] inactive [at 17.4 µM] | [2] inactive [at 17.4 µM] | [3] | [9] | [4] | [5] | [6] | [8]

COc1ccc(Oc2c(Cl)cnn(C3c4ccccc4-c4ccccc43)c2=O)cc1
not listed: [9]
inactive: all other assays above

C=C(CC/C=C(\C)C(=O)O)C1(O)CC=C(C)CC1 (configuration not stated)
not listed: [9]
inactive: all other assays above

OC[C@H]1O[C@@H](OCCc2ccccc2)[C@H](O[C@@H]2OC[C@@H](O)[C@H](O)[C@H]2O)[C@@H](O)[C@@H]1O
inactive: [1] inactive [at 17.4 µM] | [2] inactive [at 17.4 µM] | [3] | [4] | [5] | [6] | [7] | [8]

Nc1ccc(-n2nc(C(F)(F)F)cc2C(F)(F)F)cc1
inactive: all assays above

COc1cc(C(CO)C(OC2OC(CO)C(O)C(O)C2O)c2ccc(O)c(OC)c2)ccc1O (configuration not stated)
inactive: [1] inactive [at 17.4 µM] | [2] inactive [at 17.4 µM] | [3] | [9] | [4] | [5] | [6] | [7] | [8]

CCC(C)/C=C(C)/C=C/C1=CC2=C(Cl)C(=O)C(C)(OC(C)=O)C(=O)C2=CN1C(CCC(=O)O)C(=O)O (configuration not stated)
inactive: [1] inactive [at 17.4 µM] | [2] inactive [at 17.4 µM] | [3] | [9] | [4] | [5] | [6] | [8]

O=C(O)c1ccc(NC(=O)[C@H](CC2CCCC2)n2cnc(C(F)(F)F)c2)nc1
not listed: [6]
inactive: all other assays above

COCc1c(O)c(C(=O)O)c(C)c2c1OC(=O)c1c(C)cc(O)c(CO)c1O2
inactive: all assays above

CC1=C2CC(O)(C(C)(C)O)C(O[C@@H]3O[C@H](CO)[C@@H](O)[C@H](O)[C@H]3O)CC(C)C2CC1=O (some centres not stated)
inactive: [1] inactive [at 17.4 µM] | [2] inactive [at 17.4 µM] | [3] | [9] | [4] | [5] | [6] | [7] | [8]

CCCCNc1nc(N)c2[nH]c(=O)n(Cc3ccc(OCCN(C)C)nc3)c2n1
inactive: [1] | [2] inactive; activator | [3] | [9] | [4] | [5] | [6] | [7] | [8]

CC(C)=CCC/C(C)=C/CO[C@@H]1O[C@H](CO[C@@H]2OC[C@](O)(CO)[C@H]2O)[C@@H](O)[C@H](O)[C@H]1O
inactive: [1] inactive [at 17.4 µM] | [2] inactive [at 17.4 µM] | [3] | [4] | [5] | [6] | [7] | [8]
